PAFAH1B2 inh – PAFAH1B2 enzyme inhibitors, primary screen, biochemical, fluorescence polarization, human | Platelet-activating factor acetylhydrolase IB subunit alpha2 (Homo sapiens), P68402 | recombinant PAFAH1B2, FP-rhodamine activity probe | inhibition, % at 3.39 µM | hit rate 1.2% among 340,000 | AID 492953, 2010;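 active = inhibition above the mean of all tested compounds plus 3 SD, cut at about 24% in these data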;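 also: 0% = enzyme with DMSO and 100% = wells lacking PAFAH1B2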
pPAFAH inh – pPAFAH enzyme inhibitors, primary screen, biochemical, fluorescence polarization, human | recombinant pPAFAH, FP-rhodamine probe fluorescence polarization | inhibition, % at 3.39 µM | AID 463082, 2010 | hit rate 1.5% among 330,000;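 active = inhibition above the mean inhibition across the screen plus 3 SD, cut at about 25% in these data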;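 also: inhibitors block binding of the rhodamine activity-based probe so polarization drops; 0% = enzyme with DMSO and 100% = wells lacking pPAFAH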
PP1 counter – PP1-alpha phosphatase inhibitors, primary screen, counter-screen for PP5 inhibitor project, biochemical, fluorescence, OMFP substrate, single point | Serine/threonine-protein phosphatase PP1-alpha catalytic subunit (Homo sapiens), P62136 | purified PP1alpha | inhibition, % at 6.7 µM | hit rate 0.9% among 320,000 | AID 2235, 2010;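 active = inhibition above the mean inhibition of all tested compounds plus 3 SD, computed separately for each screening campaign, cut at about 15% in these data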
Target sequence (P62136 whole entry, looked up): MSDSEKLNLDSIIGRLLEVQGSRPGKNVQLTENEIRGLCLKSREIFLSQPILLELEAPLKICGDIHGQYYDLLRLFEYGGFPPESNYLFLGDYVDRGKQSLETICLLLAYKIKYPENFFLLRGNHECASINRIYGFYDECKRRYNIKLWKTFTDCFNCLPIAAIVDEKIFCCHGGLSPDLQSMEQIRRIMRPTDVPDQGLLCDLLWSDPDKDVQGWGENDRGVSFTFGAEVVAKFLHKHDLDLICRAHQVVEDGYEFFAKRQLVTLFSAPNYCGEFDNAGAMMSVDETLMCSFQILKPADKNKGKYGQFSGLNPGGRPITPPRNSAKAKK
PAFAH1B3 FP inh – PAFAH1B3 enzyme inhibitors, primary screen, biochemical, fluorescence polarization, human. inhibition, % at 3.39 µM. AID 492972, 2010. recombinant PAFAH1B3, FP-rhodamine probe. Platelet-activating factor acetylhydrolase IB subunit alpha1 (Homo sapiens), Q15102. hit rate 0.28% among 340,000;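 active = inhibition above the screen-wide average of all tested compounds plus 3 SD, cut at about 25% in these data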;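 also: 0% = enzyme with DMSO only and 100% = wells lacking PAFAH1B3 protein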
Target sequence (Q15102 whole entry, looked up): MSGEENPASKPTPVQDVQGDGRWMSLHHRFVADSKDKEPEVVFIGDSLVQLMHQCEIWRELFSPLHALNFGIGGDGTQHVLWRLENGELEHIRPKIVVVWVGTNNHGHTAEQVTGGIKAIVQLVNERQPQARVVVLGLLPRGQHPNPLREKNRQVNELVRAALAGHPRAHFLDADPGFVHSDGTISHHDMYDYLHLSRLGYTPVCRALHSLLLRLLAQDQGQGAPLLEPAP
PAFAH2 inh – PAFAH2 enzyme inhibitors, primary screen, biochemical, fluorescence polarization, human; recombinant PAFAH2, FP-rhodamine activity probe; inhibition, % at 3.39 µM; hit rate 0.99% among 340,000; AID 492956, 2010;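 active = inhibition above the mean over all tested compounds plus 3 SD, cut at about 30% in these data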;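 also: inhibitors block probe labeling of enzyme so polarization drops; 0% = enzyme with DMSO and 100% = wells lacking PAFAH2 protein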
PP5 inh – PP5 phosphatase inhibitors, primary screen, biochemical, fluorescence. Serine/threonine-protein phosphatase 5 (Homo sapiens), P53041. purified PP5c, OMFP substrate fluorescence. inhibition, % at 6.7 µM. hit rate 0.18% among 320,000;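 active = inhibition above the campaign's mean inhibition across all tested compounds plus 3 SD, cut at about 9.5% in these data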;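 also: 0% = DMSO only and 100% = 100 µM cantharidin control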
pPAFAH FP conf – pPAFAH (PLA2G7) enzyme inhibitors, confirmation, biochemical, fluorescence polarization, human; shares compounds with pPAFAH inh; recombinant pPAFAH, FP-Rh probe fluorescence polarization; inhibition, % at 3.39 µM; hit rate 72% among 2,300; AID 463230, 2010;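 active = mean inhibition of the triplicate above the hit cutoff set for the earlier primary screen, cut at about 25% in these data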;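 also: 0% = enzyme with DMSO and 100% = wells lacking pPAFAH enzyme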
Starred values were filed as active, the others as inactive; / = no result given. Rows were chosen to be rich in hits. Some 3.4% of all compounds tested hit in one or more screens of this group.

SMILES	PAFAH1B2 inh	pPAFAH inh	PP1 counter	PAFAH1B3 FP inh	PAFAH2 inh	PP5 inh	pPAFAH FP conf
CN(C(=O)c1cccnc1)c1nnc(-c2cccnc2)s1	1.8	42.0*	-2.2	-4.3	-0.5	-1.9	3.0
CC(C)(C)c1ccc(OCCCCCCN2CCNCC2)cc1	1.1	-4.5	-0.6	1.4	3.1	-1.1	/
Cc1ccc(S(=O)(=O)N2CCCC(C(=O)NCc3ccccn3)C2)cc1 (stereo not drawn)	-0.7	6.9	1.8	-2.5	-6.4	1.5	/
Cn1c(NC(=O)c2ccco2)c(-c2ccccc2)c(=O)c2ccccc21	3.8	6.3	-0.2	1.1	0.8	-0.8	/
COc1ccc(CCn2c(O)cc3nn(-c4nc5ccccc5s4)c(=O)c-3c2C)cc1	6.6	56.0*	17.3*	15.3	21.1	0.2	43.8*
O=C(O)c1cc(Cl)c2c(c1)[C@@H]1C=CC[C@@H]1[C@H](c1ccc(S(=O)(=O)N3CCOCC3)cc1)N2	1.8	45.9*	3.9	4.2	40.8*	2.7	19.6
CC(OC(=O)c1ccc(Cl)cc1)C(=O)NCc1ccc2c(c1)OCO2 (stereo not drawn)	4.8	53.7*	-4.8	7.4	6.9	-1.2	2.4
CCCCCCCCCCCCN1[C@@H](CC(C)=O)c2cc(C(F)(F)F)ccc2S1(=O)=O	4.8	5.1	-2.0	5.5	-10.2	2.7	/
Oc1c(Br)cc(/C=N/NC(=S)NCc2ccco2)cc1Br	15.0	41.4*	1.6	-1.6	22.3	-1.3	57.1*
O=C(COC(=O)c1ccc(O)cc1)Nc1ccc(N2CCCCC2)cc1	4.5	48.2*	-3.0	4.1	59.5*	0.4	33.7*
COc1ccc(-n2cc(-c3ccccc3)c3c(NCCCN4CCOCC4)ncnc32)cc1	3.8	34.9*	-0.1	-2.7	-7.9	-0.2	17.8
C=CCNC(=O)c1ccc(-c2ccc([N+](=O)[O-])cc2)o1	-0.9	14.0	-1.5	0.5	-0.2	-1.2	/
c1cc2c(cc1C1CCCCC1)c1c3n2CCCNC3CCC1 (stereo not drawn)	5.9	44.7*	6.9	4.8	4.3	4.0	20.3
O=C(NCCOc1ccccc1)c1cccc(S(=O)(=O)NCc2ccccc2)c1	22.5	6.6	-0.6	9.0	-3.8	0.4	/
NC(=O)CC(NC(=O)Cc1ccc(Br)cc1)c1ccc(NCCc2ccc(Cl)cc2)c([N+](=O)[O-])c1 (stereo not drawn)	20.9	/	/	-7.9	-4.0	/	/
CCNC(=O)C(=O)N/N=C/c1cc([N+](=O)[O-])ccc1O	3.6	4.2	-0.6	4.1	-2.1	0.1	/
CC(C)(c1ccccc1)c1ccc(OCCCN2CCNCC2)cc1	4.4	39.3*	6.3	-3.9	-8.9	4.4	25.0*
Cc1cccc(NC(=O)CSc2nc3ccc(NC(=O)CSc4nnnn4-c4ccccc4)cc3s2)c1C	/	1.3	0.1	/	/	1.3	/
COc1ccccc1NS(=O)(=O)c1ccc(C)c(C(N)=O)c1	-2.4	58.1*	-1.7	3.4	3.2	1.1	1.2
Cc1cc(/C=C2\SC(=S)NC2=O)c(C)n1-c1cccc(O)c1	15.4	45.1*	8.1	8.0	20.4	4.2	49.5*
CC(=O)C(=Cc1ccc(C(=O)O)cc1)C(C)=O	1.6	0.5	4.7	7.7	-3.6	2.1	/
Cc1ccc(C(=O)NCC(C)(C)O)cc1	5.7	-7.1	-2.6	0.1	5.0	-0.9	/
O=C(NCC(=O)N1CCN(c2ccccc2O)CC1)C1CCCCC1	2.0	37.3*	4.5	7.6	23.8	1.3	24.3
Cn1c2ccccc2c2cc(/C=N/NC(=O)c3cc(O)ccc3O)ccc21	30.3*	57.4*	14.5	59.1*	23.6	1.0	28.0*
N=C1SC(c2ccccc2)C(=O)N1c1ncc(Cc2ccccc2Cl)s1 (stereo not drawn)	13.3	58.3*	15.6*	-0.5	25.3	-1.4	71.0*
SMILES	PAFAH1B2 inh	pPAFAH inh	PP1 counter	PAFAH1B3 FP inh	PAFAH2 inh	PP5 inh	pPAFAH FP conf
COc1cccc2cc(C(=O)CS(=O)(=O)c3ccc(C(C)(C)C)cc3)c(=O)oc12	41.8*	52.4*	3.6	3.7	15.0	1.2	35.4*
CC(C)C[C@@H](CN)NC(=O)c1nc[nH]c1C(=O)N[C@@H](Cc1c[nH]c2ccccc12)C(=O)CNC[C@H](C)NC(=O)c1nc[nH]c1C(=O)N[C@@H](C)C(=O)O	5.8	/	/	10.9	-3.0	/	/
N#C/C(=C\c1ccc(OC(F)F)cc1)C(=O)N1CCCCC1	3.8	5.8	-4.1	2.1	2.3	-0.7	/
N#C/C(=C\c1ccc(O)c(O)c1)C(=O)Nc1cccc2ncccc12	10.3	52.1*	13.5	15.2	49.3*	1.7	69.5*
CC(C)c1ccc(S(=O)(=O)N2CCN(C(=O)[C@@H]3CCCN3C(=O)c3cccs3)CC2)cc1	5.8	/	/	5.1	3.1	/	/
CN(C(=S)NC(=O)C1CC1)c1ccc(O)cc1	8.4	61.4*	2.0	-2.2	-0.9	1.8	2.0
CC(=O)c1c(OC(=O)c2ccccc2)c2ccccc2n1C	-6.1	81.5*	4.0	5.3	-4.3	2.8	9.1
CCCCn1c(N)c(N(CC(C)C)C(=O)CN2C(=O)c3ccccc3C2=O)c(=O)[nH]c1=O	0.2	4.2	4.4	7.3	-0.7	-2.6	/
COc1ccc(C)cc1Nc1n[n+](-c2ccccc2)c(-c2c(Cl)cccc2Cl)s1	/	53.5*	6.6	/	/	1.1	53.1*
CCC1Sc2ccc(S(=O)(=O)CCC(=O)Nc3ccc(C(=O)OC)cc3)cc2NC1=O (stereo not drawn)	-0.6	2.9	0.1	-0.2	-4.7	-0.8	/
COc1ccc(C(=O)NC(C)c2csc(C)n2)cc1OC1CCN(C(C)=O)CC1 (stereo not drawn)	2.7	5.6	-1.4	-0.9	13.2	-1.8	/
N=C1C(c2ccccc2)=C(O)CN1c1cccc(S(=O)(=O)N2CCOCC2)c1	-1.0	43.6*	-1.0	7.1	-1.9	-0.3	2.0
CSc1cccc(NC(=S)N(Cc2ccc(C)cc2)Cc2ccccn2)c1	-0.3	4.1	3.6	8.4	5.9	1.6	/
N#Cc1c(NCCCO)nc(-c2ccccc2)c2c1CCCC2	8.4	35.5*	1.7	2.0	-2.4	-1.7	14.7
CC(C)=CCC/C(C)=C/CNC(=O)C[C@H]1C[C@H](C(=O)N2CCCCC2)[C@@]2(C)c3[nH]c4cc(CCC(=O)N(C)C)ccc4c3CCN2C1=O	4.6	54.7*	/	6.9	9.6	/	42.0*

Source: PubChem BioAssay
